Screening results as filed in PubChem.
Mot1-301 SUMO: blocks SUMOylation pathway, rescuing yeast Mot1-301 growth; S. cerevisiae Mot1-301 growth rescue, ATP luminescence, 38.5C; percent above DMSO median, 100 means doubled; growth rescue, % at 18.8 µM; hit rate 1% among 320,000;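 active means every valid replicate shows activation above 250% relative to neutral control wells; inactive means the rest, any valid replicate at or below 250%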
TIM10 inh: TIM10 yeast growth inhibition; S. cerevisiae TIM10 strain growth, BacTiter-Glo luminescence, 24 h; inhibition, % at 10 µM; hit rate 1.4% among 330,000; AID 463195;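 active means inhibition of 40% or more at the single tested concentration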;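 further: wild-type TIM10 isogenic control strain grown at permissive 25 °C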
tim23-1 inh: growth inhibitors of tim23-1 mutant yeast. S. cerevisiae tim23-1 growth, BacTiter-Glo luminescence, 24 h. inhibition, % at 20 µM. hit rate 1.3% among 330,000. AID 463212;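 active means growth inhibition of the mutant yeast at or above 50%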;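 further: temperature-sensitive mutant grown at 25 °C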
tim10-1 inh: growth inhibitors of tim10-1 mutant yeast; S. cerevisiae tim10-1 ts strain growth, BacTiter-Glo, 24 h; inhibition, % at 20 µM; hit rate 2.2% among 330,000; AID 463190;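 active means inhibition of at least 40%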;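 further: mutant grown at 25 °C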
PfHsp90 yeast 2: reduces growth (ATP signal) of yeast expressing P. falciparum Hsp90; S. cerevisiae expressing PfHsp90, BacTiter-Glo ATP, 48 h; yeast lacking PDR1 and PDR3 efflux regulators; inhibition, % at 9.4 µM; hit rate 0.32% among 310,000; AID 504621;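 active means every replicate shows inhibition above about 80%, whatever the replicate mean, limit read from the data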
tim23-1 confirm: tim23-1 yeast growth inhibition, confirmed; shares compounds with tim23-1 inh; S. cerevisiae tim23-1 growth, BacTiter-Glo luminescence, 24 h; inhibition, % at 20 µM; hit rate 83% among 4,400;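 active means inhibition above about 39% in either of two replicate wells at 20 µM, limit read from the data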;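 further: temperature-sensitive tim23-1 mutant grown at 25 °C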
Hits are given with their value; n = inactive; x = not tested or not shown. Most compounds without a hit are left out; they make up all but 4.4% or so of the library.

SMILES	Mot1-301 SUMO	TIM10 inh	tim23-1 inh	tim10-1 inh	PfHsp90 yeast 2	tim23-1 confirm
COc1ccccc1C(=O)Nc1cccc(S(=O)(=O)N2CCCC2)c1	x	n	98	n	n	n
O=S(=O)(Cc1ccc(Cl)cc1)Nc1ccc2c(c1)OCO2	n	n	59	n	n	49
O=C1c2cccc3c(Cl)ccc(c23)C(=O)N1O	n	n	61	n	n	69
CCOC(=O)c1nnc(-c2ccccc2)nc1Oc1ccccc1Cl	n	n	53	n	x	56
O=C(COC(=O)CC1CC2CCC1C2)NCc1ccc(F)cc1 (stereo unspecified)	n	n	n	n	x	x
Cc1ccc2nsnc2c1NS(=O)(=O)c1c(C)ccc2nsnc12	n	n	n	n	n	x
CCN(CC)S(=O)(=O)c1csc(C(=O)NC2CCCCC2)c1	n	n	96	n	x	n
O=C(COC(=O)c1ccc2c(c1)OCCO2)NCCc1ccccc1	n	n	n	n	n	x
O=Cc1ccccc1Oc1ccccc1	n	n	n	n	n	x
Cc1ccc(C)c(NS(=O)(=O)c2ccc(-c3cnc(C4CC4)o3)cc2)c1	n	n	n	n	n	x
N=c1sccn1CC(=O)Nc1cc(Cl)ccc1Oc1ccccc1	n	n	66	n	n	n
C/C(=N\Nc1nc2ccccc2s1)c1cccs1	n	n	64	n	n	48
O=C(Nn1cnnc1)c1ccc(Cl)cc1	n	n	n	n	n	x
CC(C)c1nc2c(c(=O)c3ccccc3n2C)c(=O)n1CCc1ccccc1	n	n	59	n	x	n
O=C(Nc1ccc(NC(=O)C2CC2)cn1)c1ccccc1	n	n	n	n	n	x
Cc1ccc(NC(=O)C(c2ccccc2)N2CCN(CC(=O)NC3CC3)CC2)cc1Cl (stereo unspecified)	n	n	n	n	n	x
COc1cc(OC)c(C(=O)OCC(=O)N2CCN(S(=O)(=O)c3ccc(C)cc3C)CC2)cc1OC	x	x	x	x	n	x
Cc1ccc(OCc2cc(C(=O)NCc3ccc(OC(F)(F)F)cc3)no2)cn1	n	n	n	n	n	x
CC(=O)c1sc(-c2ccccn2)nc1C	x	n	n	n	x	x
COc1cccc(NC(=S)N2CCC(c3ccc(C)cc3)C2)c1 (stereo unspecified)	n	n	53	n	n	n
COc1ccc2c(c1)NC(c1ccc(N(C)C)cc1)c1cccn1-2 (stereo unspecified)	n	n	56	n	n	61
CCCCC(=O)Nc1ccc(NCc2ccc(C)s2)cc1	n	x	x	x	n	x
N=c1c2c(-c3ccccc3)c(-c3ccccc3)n(Cc3ccco3)c2ncn1Cc1ccccc1	n	n	86	n	n	59
Cc1[nH]n(-c2ccccc2)c(=O)c1C(c1cccc([N+](=O)[O-])c1)c1c(C)[nH]n(-c2ccccc2)c1=O	n	n	56	n	n	60
O=C(CC(=O)c1ccccc1O)c1ccc(F)cc1	n	n	61	n	x	57
SMILES	Mot1-301 SUMO	TIM10 inh	tim23-1 inh	tim10-1 inh	PfHsp90 yeast 2	tim23-1 confirm
O=C(COc1ccc2ccccc2c1Br)Nc1cccnc1	n	n	52	n	n	n
Cc1cc([N+](=O)[O-])cc(/C=N/n2c(C)nc3ccccc3c2=O)c1O	n	n	79	n	n	66
CCOC(=O)C1CCCN(C(=S)Nc2ccc(Nc3ccccc3)cc2)C1 (stereo unspecified)	n	n	52	n	n	41
O=c1[nH]c(CCl)nc2cc(-c3ccc(F)cc3)sc12	n	n	59	n	n	58
Cc1ccc(S(=O)(=O)c2nc(S(C)(=O)=O)sc2N2CCC(O)CC2)cc1	n	n	n	n	n	x
COc1ccccc1/C=C/C(=O)c1ccccc1	n	x	x	x	n	x
Cc1cccc(N2CCN(C(=O)C3CCN(S(=O)(=O)c4cccc5cccnc45)CC3)CC2C)c1 (stereo unspecified)	n	n	n	n	n	x
Cc1cc(NC(=O)C(C)Oc2ccc(Cl)cc2Cl)no1 (stereo unspecified)	n	n	n	n	n	x
Cc1nc(NC(=O)c2cnccn2)ccc1Br	n	x	x	x	n	x
CCc1ccc2c(c1)/C(=C/C(=O)c1cccs1)C(=O)N2	x	n	54	n	124	n
O=C(NC1CCCC(C(F)(F)F)C1)c1ccc([N+](=O)[O-])o1 (stereo unspecified)	n	n	n	n	n	x
COc1ccc(OC)c(S(=O)(=O)CC(O)CS(=O)(=O)c2ccccc2)c1 (stereo unspecified)	n	n	n	n	n	x
C/C(N)=C(/C#N)C(=O)CSc1nc2ccccc2c(=O)n1Cc1ccc(C)cc1	n	n	57	n	n	n
Cc1ccc(Cl)cc1N(CC(=O)NCc1ccccc1)S(C)(=O)=O	n	n	n	n	n	x
COc1cc(C2CC(c3cccs3)=NN2C(=O)CCl)ccc1OC(F)F (stereo unspecified)	n	n	56	n	n	44
OCC1CCCN(c2ncnc3scc(-c4ccccc4)c23)C1 (stereo unspecified)	n	n	n	n	n	x
c1ccc(OCCOc2cccc3cccnc23)cc1	n	n	n	n	n	x
C=CCN1c2ccc(Br)cc2C(=O)CS1(=O)=O	n	n	58	n	x	54
c1coc(CNc2c3c(nc4ncnn24)CCC3)c1	n	n	n	n	x	x
CC(=O)c1c(O)c(C)c(-c2ccccc2)n(-c2ccccc2)c1=O	n	n	56	n	n	43
Cc1ccc(C(=O)N2CCN(Cc3ccc4c(c3)OCO4)CC2)cc1C	n	n	n	n	n	x
Fc1cccc(-c2cc3nc4c(c(N5CCC6(CC5)OCCO6)n3n2)CCCC4)c1	x	n	52	n	n	n
NNC(=O)C1C(O)CCC2CN3CCc4c([nH]c5ccccc45)C3CC21 (stereo unspecified)	x	x	x	x	n	x
CSc1ccccc1C(=O)NCCS(=O)(=O)N1CCN(c2ccc(F)cc2)CC1	n	n	n	n	n	x
O=C(Nc1cn(-c2ccccc2)nc1-c1cccs1)c1ccco1	n	n	58	n	n	47
CCOc1ccc(NC(=S)N2CCC(c3ccc(C)cc3)C2)cc1 (stereo unspecified)	n	n	64	n	n	41
Cc1cccc(C2=NN(c3ccc(Br)cc3)[C@@H](C(=O)N3CCOC3=O)[C@@H]2C)c1	x	n	51	n	n	n
Cc1nc2nc(C)c(NS(=O)(=O)c3ccc(Cl)cc3)c(=O)n2[nH]1	n	n	n	n	n	x
O=C(CCc1ccccc1)N[C@@H]1c2ccccc2CC[C@H]1OCc1ccccc1	x	n	n	n	n	x
